From PubChem BioAssay (NCATS)
Inconclusive results are not listed. The source made the active and inactive calls. Unless noted, calls come from the whole dose curve.

Assays:
[1] = molecular target: Parathyroid hormone/parathyroid hormone-related peptide receptor (Homo sapiens) (UniProt Q03431); assay: qHTS for PTHR1 Agonists: Optimization Screen against the NCGC LOPAC library (AID 1347079; active = well fitted curve in the direction sought with a large enough effect; an effect the other way counts as inactive or inconclusive;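 note: GloSensor cAMP luminescence in HEK-293 GP2 cells expressing human PTHR1 with IBMX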)
Sequence of Parathyroid hormone/parathyroid hormone-related peptide receptor (Homo sapiens) (Q03431 whole entry, looked up): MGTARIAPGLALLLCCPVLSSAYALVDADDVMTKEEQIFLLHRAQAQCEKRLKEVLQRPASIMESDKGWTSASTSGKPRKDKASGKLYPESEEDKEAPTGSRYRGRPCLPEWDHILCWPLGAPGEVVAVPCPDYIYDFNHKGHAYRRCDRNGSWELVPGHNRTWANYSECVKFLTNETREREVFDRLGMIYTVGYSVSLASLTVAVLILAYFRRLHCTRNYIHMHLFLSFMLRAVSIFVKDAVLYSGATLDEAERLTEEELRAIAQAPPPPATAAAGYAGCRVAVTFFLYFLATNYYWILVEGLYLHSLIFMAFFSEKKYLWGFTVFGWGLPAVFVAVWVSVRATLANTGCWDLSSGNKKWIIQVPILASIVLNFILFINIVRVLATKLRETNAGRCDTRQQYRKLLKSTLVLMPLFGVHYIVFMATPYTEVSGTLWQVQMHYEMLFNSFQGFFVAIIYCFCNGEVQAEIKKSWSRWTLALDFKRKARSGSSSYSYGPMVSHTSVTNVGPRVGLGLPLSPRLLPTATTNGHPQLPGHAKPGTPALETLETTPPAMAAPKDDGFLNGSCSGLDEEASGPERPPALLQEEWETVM
Outline: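 Agonist readout: GloSensor cAMP luminescence, read after 15 min at room temperature. HEK-293-derived GP2 line carries PTHR1; compounds tested as a titration for 1 hr at 37C in presence of IBMX. M-PTH (1-15) served as control.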

[2] = qHTS for Inhibitors of the Functional Ribonucleoprotein Complex (vRNP) of Lassa (LASV) Arenavirus: LASV Primary Screen - GLuc reporter signal (AID 1347082; calls by dose curve; tested in HEK293 reporter line; note: series mostly up to about 57 µM; nearly all actives have a fitted effect of over 60% in size)
[3] = qHTS for Inhibitors of the Functional Ribonucleoprotein Complex (vRNP) of Lassa (LASV) Arenavirus: Viability assay - alamar blue signal for LASV Primary Screen (AID 1347083; calls by dose curve; tested in HEK293 reporter line; note: series mostly up to about 57 µM; nearly all actives have a fitted effect of over 80% in size)
[4] = qHTS for Inhibitors of the Functional Ribonucleoprotein Complex (vRNP) of Lymphocytic Choriomeningitis Arenaviruses (LCMV): Viability assay - alamar blue signal for LCMV Primary Screen (AID 1347085; calls by dose curve; tested in HEK293 reporter line; note: series mostly up to about 57 µM; nearly all actives have a fitted effect of over 80% in size)
[5] = molecular target: Nucleoprotein (Lymphocytic choriomeningitis virus (strain Armstrong)) (UniProt P09992); assay: qHTS for Inhibitors of the Functional Ribonucleoprotein Complex (vRNP) of Lymphocytic Choriomeningitis Arenaviruses (LCMV): LCMV Primary Screen - GLuc reporter signal (AID 1347086); note: series mostly up to about 57 µM; nearly all actives have a fitted effect of over 70% in size
Sequence of Nucleoprotein (Lymphocytic choriomeningitis virus (strain Armstrong)) (P09992 whole entry, looked up): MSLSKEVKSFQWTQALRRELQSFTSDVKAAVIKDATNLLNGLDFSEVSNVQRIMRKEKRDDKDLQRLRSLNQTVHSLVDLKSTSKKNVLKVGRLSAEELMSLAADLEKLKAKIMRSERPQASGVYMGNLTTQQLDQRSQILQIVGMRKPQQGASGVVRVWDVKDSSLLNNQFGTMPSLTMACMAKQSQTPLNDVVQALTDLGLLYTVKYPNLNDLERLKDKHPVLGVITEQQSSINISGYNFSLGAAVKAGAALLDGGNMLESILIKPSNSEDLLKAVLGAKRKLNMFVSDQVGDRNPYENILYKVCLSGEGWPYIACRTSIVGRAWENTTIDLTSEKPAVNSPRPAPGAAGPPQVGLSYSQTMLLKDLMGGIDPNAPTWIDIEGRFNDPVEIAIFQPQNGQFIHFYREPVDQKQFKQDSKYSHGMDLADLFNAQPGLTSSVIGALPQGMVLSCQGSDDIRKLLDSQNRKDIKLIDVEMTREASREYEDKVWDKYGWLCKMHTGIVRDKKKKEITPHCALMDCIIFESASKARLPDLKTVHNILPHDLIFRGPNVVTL

[6] = qHTS of pediatric cancer cell lines to identify multiple opportunities for drug repurposing: Primary screen for TC32 cells (AID 1347089; active = well fitted curve in the direction sought with a large enough effect; an effect the other way counts as inactive or inconclusive; note: nearly all actives have a fitted effect of over 60% in size)
Outline: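 Measured quantity: luminescence from CellTiter-Glo, reflecting metabolically active TC32 cells following 48 h of compound. Curves came straight from multi-point titrations, with 8 or 11 points in primary and 11 in confirmatory screening.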

[7] = qHTS of pediatric cancer cell lines to identify multiple opportunities for drug repurposing: Primary screen for DAOY cells (AID 1347090; active = well fitted curve in the direction sought with a large enough effect; an effect the other way counts as inactive or inconclusive; note: nearly all actives have a fitted effect of over 55% in size; note: potency is the fitted concentration of half-maximal effect)
Outline: (§1)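 Cell viability, CellTiter-Glo luminescence; 500-1,000 cells/well, 8- or 11-point titration, 48 h compound exposure at 37 degrees C, 5% CO2. Controls: DMSO neutral, bortezomib 2.3 µM final as positive.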

[8] = qHTS of pediatric cancer cell lines to identify multiple opportunities for drug repurposing: Primary screen for SJ-GBM2 cells (AID 1347091; active = well fitted curve in the direction sought with a large enough effect; an effect the other way counts as inactive or inconclusive)
Outline: as §1

[9] = qHTS of pediatric cancer cell lines to identify multiple opportunities for drug repurposing: Primary screen for A673 cells (AID 1347092; active = well fitted curve in the direction sought with a large enough effect; an effect the other way counts as inactive or inconclusive; note: nearly all actives have a fitted effect of over 45% in size; note: potency is the fitted concentration of half-maximal effect)
Outline: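 Cells are plated, rested 5 h, dosed by pintool, incubated 48 h, then lysed with CellTiter-Glo and read by luminescence. DMSO is the neutral control; bortezomib at 2.3 uM final is the positive control.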

[10] = qHTS of pediatric cancer cell lines to identify multiple opportunities for drug repurposing: Primary screen for SK-N-MC cells (AID 1347093; active = well fitted curve in the direction sought with a large enough effect; an effect the other way counts as inactive or inconclusive; note: potency is the fitted concentration of half-maximal effect)
Outline: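 Metabolically active cells were quantified by ATP-dependent luminescence (CellTiter-Glo, 15 min at room temperature) following 48 h treatment. Cells had been plated at 500-1,000 per well and settled for 5 h beforehand.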

[11] = qHTS of pediatric cancer cell lines to identify multiple opportunities for drug repurposing: Primary screen for BT-37 cells (AID 1347094; active = well fitted curve in the direction sought with a large enough effect; an effect the other way counts as inactive or inconclusive; note: potency is the fitted concentration of half-maximal effect)
Outline: (§2)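 Readout: CellTiter-Glo luminescence, 48 h treatment. Controls DMSO (neutral) and bortezomib 2.3 µM final (positive). Potency and efficacy taken from primary-screen concentration-response curves.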

[12] = qHTS of pediatric cancer cell lines to identify multiple opportunities for drug repurposing: Primary screen for NB-EBc1 cells (AID 1347095; active = well fitted curve in the direction sought with a large enough effect; an effect the other way counts as inactive or inconclusive)
Outline: as §2

[13] = qHTS of pediatric cancer cell lines to identify multiple opportunities for drug repurposing: Primary screen for U-2 OS cells (AID 1347096; active = well fitted curve in the direction sought with a large enough effect; an effect the other way counts as inactive or inconclusive; note: nearly all actives have a fitted effect of over 50% in size; note: potency is the fitted concentration of half-maximal effect)
Outline: (§3)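 Cells (500-1,000/well) rested 5 h, then received compounds for 48 h; metabolically active cells were measured by CellTiter-Glo luminescence. Final concentrations spanned up to 46 µM (MIPE, 11-point) or 0.59 nM-46 µM (NPC, 8-point) in primary screens, 11-point in follow-ups.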

[14] = qHTS of pediatric cancer cell lines to identify multiple opportunities for drug repurposing: Primary screen for SK-N-SH cells (AID 1347098; active = well fitted curve in the direction sought with a large enough effect; an effect the other way counts as inactive or inconclusive; note: nearly all actives have a fitted effect of over 65% in size; note: potency is the fitted concentration of half-maximal effect)
Outline: as §3

[15] = qHTS of pediatric cancer cell lines to identify multiple opportunities for drug repurposing: Primary screen for NB1643 cells (AID 1347099; active = well fitted curve in the direction sought with a large enough effect; an effect the other way counts as inactive or inconclusive; note: nearly all actives have a fitted effect of over 50% in size; note: potency is the fitted concentration of half-maximal effect)
Outline: as §2

[16] = qHTS of pediatric cancer cell lines to identify multiple opportunities for drug repurposing: Primary screen for LAN-5 cells (AID 1347100; active = well fitted curve in the direction sought with a large enough effect; an effect the other way counts as inactive or inconclusive)
Outline: as §3

[17] = qHTS of pediatric cancer cell lines to identify multiple opportunities for drug repurposing: Primary screen for Saos-2 cells (AID 1347097; active = well fitted curve in the direction sought with a large enough effect; an effect the other way counts as inactive or inconclusive; note: potency is the fitted concentration of half-maximal effect; nearly all actives have a fitted effect of over 40% in size); details: Saos-2 viability, CellTiter-Glo ATP luminescence, 48 h
Outline: as §2

Measured: Potency

COc1ccc2c(c1)[C@@]13CCCC[C@H]1[C@@H](C2)NCC3
inactive: [1] | [2] | [3] | [4] | [5]

COc1ccc2c(c1O)-c1cccc3c1[C@@H](C2)N(C)CC3
inactive: [1] | [2] | [3] | [4] | [5]

CCN(CC)c1ncnc2c1ncn2[C@@H]1O[C@H](COP(=O)(O)OP(=O)(O)C(Br)(Br)P(=O)(O)O)[C@@H](O)[C@H]1O
inactive: [2] | [3] | [4] | [5]

NC(Cc1ccc(N(CCCl)CCCl)cc1)C(=O)O (stereo unspecified)
inactive: [2] | [3] | [4]

CC1=C2C[C@H]3[C@@H](CC=C4C[C@@H](O)CC[C@@]43C)[C@@H]2CC[C@]12O[C@@H]1C[C@H](C)CN[C@H]1[C@H]2C
inactive: [2] | [3] | [4] | [5]

C[N+]1(C)CCC(OC(=O)C(c2ccccc2)c2ccccc2)CC1
inactive: [2] | [3] | [4] | [5]

CCCSP(=O)(OCC)SCCC
not listed: [1] | [2] | [5] | [17]
inactive: all other assays above

CN(C)[C@@H]1C(=O)C(C(N)=O)=C(O)[C@@]2(O)C(=O)C3=C(O)c4c(O)ccc(Cl)c4[C@@](C)(O)[C@H]3C[C@@H]12
inactive: [2] | [3] | [4] | [5]

O[C@H]1[C@H]2[C@H](O)CCCN2C[C@H]1O
inactive: [2] | [3] | [4] | [5]

C=CCN(C1=NCCN1)c1c(Cl)cccc1Cl
inactive: [2] | [3] | [4] | [5]

N[C@@H](Cn1ccc(=O)[nH]c1=O)C(=O)O
inactive: [2] | [3] | [4] | [5]

C[C@]12C=CC(=O)C=C1CC[C@@H]1[C@@H]2CC[C@]2(C)OC(=O)CC[C@@H]12
inactive: [2] | [3] | [4] | [5]

C=CCN1CCc2cccc3c2[C@H]1Cc1ccc(O)c(O)c1-3
inactive: [1] | [2] | [3] | [4] | [5]

O=C/C=C/c1ccccc1
inactive: [2] | [3] | [4] | [5]

C[N+]1(C)[C@@H]2CC(OC(=O)[C@H](CO)c3ccccc3)C[C@H]1[C@H]1O[C@@H]12 (stereo partly specified)
inactive: [2] | [3] | [4] | [5]

N[C@@H](CCl)C(=O)O
inactive: [1] | [2] | [3] | [4] | [5]

CCN(CCCl)Cc1ccccc1Br
inactive: [1] | [2] | [3] | [4] | [5]

COc1ccc2c(c1)c(CCN1CCOCC1)c(C)n2C(=O)c1cccc(Cl)c1Cl
inactive: [2] | [3]

C=CCN1CC[C@]23c4c5ccc(O)c4O[C@@H]2/C(=N/N=C2\CC[C@@]4(O)C6Cc7ccc(O)c8c7[C@@]4(CCN6CC=C)[C@@H]2O8)CC[C@@]3(O)C1C5
inactive: [1] | [2] | [3] | [4] | [5]

O=c1c2ccccc2[se]n1-c1ccccc1
inactive: [2] | [3] | [4] | [5]

CC(C)[C@@]1(NC(=O)[C@@H]2C[C@@H]3c4cccc5[nH]cc(c45)C[C@H]3N(C)C2)O[C@@]2(O)[C@@H]3CCCN3C(=O)[C@H](Cc3ccccc3)N2C1=O
inactive: [1] | [2] | [3] | [4] | [5]

CCCN(CCC)CCc1c[nH]c2ccc(C(N)=O)cc12
inactive: [1] | [2] | [3] | [4] | [5]

O=C(O)c1cc[c]([Hg][Cl])cc1
inactive: [2] | [3] | [4] | [5]

N#C/C(=C/c1ccc(O)c(O)c1)C(N)=S
inactive: [2] | [3] | [4] | [5]

NC(N)=NOCC[C@H](N)C(=O)O
inactive: [2] | [3] | [4] | [5]

CN1[C@H]2CC[C@@H]1[C@@H](C(=O)O)[C@@H](OC(=O)c1ccccc1)C2
inactive: [2] | [3] | [4] | [5]

C[C@@H]1O[C@H](C[N+](C)(C)C)CS1
inactive: [1] | [2] | [3] | [4] | [5]

CC(C)CC(NP(=O)(O)O[C@@H]1O[C@@H](C)[C@H](O)[C@@H](O)[C@H]1O)C(=O)NC(Cc1c[nH]c2ccccc12)C(=O)O (stereo partly specified)
inactive: [2] | [3] | [4] | [5]

CCCCCCC(C)(C)c1ccc([C@@H]2C[C@H](O)CC[C@H]2CCCO)c(O)c1
inactive: [1] | [2] | [4]

CN[C@H]1C[C@@H](N)[C@H](O)[C@@H](O[C@@H]2O[C@H](CO)[C@H](O)[C@@H]3OC4(O[C@H]23)O[C@H](C(N)CO)[C@H](O)[C@H](O)[C@H]4O)[C@@H]1O (stereo partly specified)
inactive: [2] | [3] | [4] | [5]

CC1OC1P(=O)(O)O (stereo unspecified)
inactive: [2] | [3] | [4] | [5]

COC1=CC=C2[C@H]3Cc4ccc(OC)c5c4[C@@]2(CCN3C)[C@H]1O5
inactive: [3] | [4] | [5]

CCCn1c(C)c(C(=O)c2ccc3ccccc3c2)c2ccccc21
inactive: [2] | [3] | [4] | [5]

C/C(O)=C(\C#N)C(=O)Nc1cc(Br)ccc1Br
inactive: [1] | [2] | [3] | [4] | [5]

COc1cc(CC(C)N)c(OC)cc1I (stereo unspecified)
inactive: [2] | [3] | [4] | [5]

C[CH2][Hg][S]c1ccccc1C(=O)O
inactive: [2] | [3] | [4] | [5]
active: [7] 2.66 µM | [9] 0.841 µM | [10] 0.668 µM | [11] 12.3 µM | [13] 6.68 µM | [17] 0.841 µM | [14] 3.07 µM | [15] 2.37 µM
